Sampled rows, rich in hits. Any-hit rate of the full collection: about 3.2%.
ANO1 block = mouse TMEM16A channel inhibition, primary screen; HEK293 TMEM16A/YFP iodide influx fluorescence, ionomycin; normalized B-score (activity score, 25-100; higher = stronger inhibition) at 10 µM; hit rate 1.2% among 310,000; AID 588511;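 active = ratio plate-corrected score three or more library SD toward inhibition, starting fluorescence score within five deviations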;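 also: score derived from kinetic fluorescence span divided by baseline fluorescence per well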
Target sequence (Q8BHY3 whole entry, looked up): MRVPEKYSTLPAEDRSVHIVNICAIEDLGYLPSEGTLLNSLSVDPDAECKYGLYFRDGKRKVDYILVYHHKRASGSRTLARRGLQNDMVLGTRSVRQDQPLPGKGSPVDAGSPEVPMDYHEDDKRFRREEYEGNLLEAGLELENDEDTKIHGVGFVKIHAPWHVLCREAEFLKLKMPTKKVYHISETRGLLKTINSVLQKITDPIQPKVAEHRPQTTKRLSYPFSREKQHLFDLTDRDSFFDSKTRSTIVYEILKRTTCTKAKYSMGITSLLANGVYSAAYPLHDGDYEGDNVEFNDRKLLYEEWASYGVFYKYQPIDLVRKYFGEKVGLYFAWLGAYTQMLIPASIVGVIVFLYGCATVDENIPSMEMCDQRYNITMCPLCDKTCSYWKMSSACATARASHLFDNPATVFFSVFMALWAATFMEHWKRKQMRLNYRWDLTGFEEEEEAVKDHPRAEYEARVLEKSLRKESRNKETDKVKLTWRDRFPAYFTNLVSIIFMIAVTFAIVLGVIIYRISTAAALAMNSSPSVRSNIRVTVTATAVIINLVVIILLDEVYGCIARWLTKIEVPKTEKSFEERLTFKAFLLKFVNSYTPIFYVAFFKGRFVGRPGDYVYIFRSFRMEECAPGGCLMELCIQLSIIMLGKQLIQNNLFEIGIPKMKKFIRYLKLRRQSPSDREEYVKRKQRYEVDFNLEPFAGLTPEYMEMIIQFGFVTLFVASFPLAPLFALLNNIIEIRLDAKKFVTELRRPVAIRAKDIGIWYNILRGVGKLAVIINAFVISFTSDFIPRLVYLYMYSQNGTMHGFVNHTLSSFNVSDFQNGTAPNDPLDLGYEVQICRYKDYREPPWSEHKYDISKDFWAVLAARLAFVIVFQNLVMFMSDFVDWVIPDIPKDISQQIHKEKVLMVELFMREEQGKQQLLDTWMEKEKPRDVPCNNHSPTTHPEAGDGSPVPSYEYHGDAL
PHOSPHO1 inh = inhibitors of human PHOSPHO1 phosphatase | Q8TCT1 | recombinant PHOSPHO1, absorbance phosphatase assay | inhibition, % at 13.3 µM | hit rate 1.1% among 290,000; in the data active = inhibition above about 60%
CHT allo act = allosterically activates the human high affinity choline transporter; Q9GZV3; CHT-expressing cells, membrane potential dye, choline EC20; active compounds read high; LV-AA mutant CHT in HEK293 cells; B-score at 10 µM; hit rate 0.49% among 310,000; AID 488977;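 active = initial fluorescence not abnormally high and integrated response B-score, plate-corrected, over 3 SD above library mean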
ANO1 activ = activators or potentiators of mouse TMEM16A chloride channel | Q8BHY3 | hit rate 0.3% among 340,000 | B-score at 10 µM | HEK293 TMEM16A/YFP-H148Q/I152L, iodide quench fluorescence; active compounds read low;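 active = fluorescence-ratio B-score plate-corrected deviation score at least 3 library SD below zero, with starting fluorescence score within 5 deviations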;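 also: channel opened by trigger with iodide after compound preincubation; score built on the fluorescence ratio of max minus min over baseline; more negative score means more quench and so TMEM16A activation or potentiation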
CHT inh = inhibitors of human choline transporter CHT. CHT-expressing cells, membrane potential dye, choline response; active compounds read low. AID 488975. Q9GZV3. B-score at 10 µM. hit rate 0.86% among 310,000;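 active = B-score over 3 SD under the library average, and starting fluorescence ratio not unusually high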;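 also: choline stimulus applied at its EC90 after an EC20 pre-addition; B-score computed on integrated fluorescence ratio after choline addition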
HDAC3 inh = human HDAC3 inhibition. inhibition, % at 8.3 µM. hit rate 0.15% among 320,000. recombinant HDAC3, fluorogenic peptide/trypsin coupled, fluorescence. O15379; in the data active = inhibition above about 26%, passing the limit was not always enough
An asterisk follows results filed as active; i = inactive; ? = inconclusive; . = no result given.

SMILES	ANO1 block	PHOSPHO1 inh	CHT allo act	ANO1 activ	CHT inh	HDAC3 inh
COc1ccccc1N1CSC2=C(C#N)C(c3ccc(SC)cc3)CC(=O)N2C1 (stereo not drawn)	i	92*	i	i	i	?
CC(On1nnc2ccccc21)C(=O)N1CCN(Cc2ccccc2)CC1 (stereo not drawn)	i	80*	i	i	i	2
COc1ccc(/C=C/C(=O)NCCCN2CCCC2)cc1	i	20	i	i	i	-2
Cc1cc(C)c2ccc(C)[n+]([O-])c2c1O	i	-28	i	i	-20*	0
CCOC(=O)c1csc(NC(=O)C2=COCCO2)n1	i	71*	i	i	i	-2
O=C(CSc1nnc2c(n1)[nH]c1ccc(S(=O)(=O)N3CCOCC3)cc12)Nc1ccccc1Cl	i	-11	i	i	i	-5
N#Cc1c(-c2ccccc2Cl)cc(C2CC2)nc1N	i	84*	i	i	i	8
Cc1ccc(-c2nnc(SCC(=O)N3CCCC3)o2)cc1C	i	92*	i	i	i	-5
CCOC(=O)C1C(=O)NC(c2ccccc2)=NC1c1cccc(Br)c1 (stereo not drawn)	i	24	i	i	i	-2
Cc1c(C(C)(C(=O)O)c2c(C)n(C)c3ccccc23)c2ccccc2n1C	i	47	i	.	i	1
Cc1cccn2c(=O)c(C=C(C#N)C#N)c(N3CCN(c4ccccc4)CC3)nc12	i	-4	i	i	i	-1
CC12CCC(C1)C(C)(C)C2OC(=O)c1ccccc1C(=O)O (stereo not drawn)	i	6	i	i	i	.
Cc1ccc(NC(=O)Cc2nnc(SCC(=O)c3ccc(Br)cc3)n2C)cc1Cl	i	78*	i	.	i	-3
CCn1c(=NC(=O)c2cccc(N3C(=O)CCC3=O)c2)sc2c(C)ccc(OC)c21	i	20	i	-8.7*	i	0
Cc1ccc(NCc2n[nH]c(=S)n2-c2ccccc2)cc1	i	-3	i	i	i	1
COc1ccc(C(=O)n2cc(C(=O)c3cc(C)ccc3O)cn2)cc1OC	i	6	i	i	i	53*
CCOc1ccc(-n2c(-c3ccccc3)c[nH]c2=S)cc1	i	-64	i	i	i	-1
O=C(OCc1nnc(-c2ccc(Cl)cc2)o1)c1ccncc1	i	1	i	i	i	?
Cc1ccc(-c2n[nH]c(=S)n2-c2ccccc2)cc1	i	0	i	i	i	14
c1ccc(-c2oc3ncnc(NCCCn4ccnc4)c3c2-c2ccccc2)cc1	100*	-14	i	i	i	-24
COc1ccc(NC(=O)N(C)C[C@H]2Oc3c(NS(=O)(=O)c4cn(C)cn4)cccc3C(=O)N([C@H](C)CO)C[C@@H]2C)cc1	.	.	.	i	.	-4
COc1cccc(CN(C)C(=O)c2cc(-c3ccc(F)cc3)nc3ccccc23)c1	100*	10	i	i	i	4
COc1ccc(Cc2nn3c(Cn4nnc5ccccc54)nnc3s2)cc1	i	69*	i	i	i	-8
Cc1ccc(OCc2nnc(SCCN3CCOCC3)n2C)cc1	i	74*	i	i	i	3
O=C(N/C(=C/c1ccc(Cl)cc1)C(=O)N1CCOCC1)c1ccccc1	i	29	i	i	i	5
SMILES	ANO1 block	PHOSPHO1 inh	CHT allo act	ANO1 activ	CHT inh	HDAC3 inh
COc1cc(S(=O)(=O)NC2CCCC2)c(OC)cc1C	i	13	i	i	i	.
COc1ccccc1/C=C/C=N/n1c(-c2ccccc2)n[nH]c1=S	i	99*	i	i	i	.
COc1ccc(-c2noc(N3CCC(C(=O)Nc4cc(OC)ccc4OC)CC3)n2)cc1	i	41	i	i	i	-11
Cc1n[nH]c(C)c1S(=O)(=O)N1CCN(S(=O)(=O)c2cccc(F)c2)CC1	.	.	.	i	.	.
CCCCNC(=S)NNC(=O)CCn1cc(C)cn1	i	7	i	i	i	0
Cc1ccc(-n2[nH]c(C)c(/C=N/Nc3ccc([N+](=O)[O-])cc3[N+](=O)[O-])c2=O)cc1	100*	-1	i	i	i	.
CC(C(=O)Nc1ccccc1)c1ccc(-c2ccccc2)c(F)c1 (stereo not drawn)	100*	-9	i	i	i	12
Cc1cccc(-n2c(CCn3nc(C)c([N+](=O)[O-])c3C)n[nH]c2=S)c1	i	97*	i	i	i	12
O=C(C1CCCN(c2ncnc3c2nc2n3CCCCC2)C1)N1CCCCC1 (stereo not drawn)	i	29	i	i	i	-3
O=C(COC(=O)c1n[nH]c(=O)c2ccccc12)c1ccc(Br)cc1	i	28	i	i	i	10
COc1ccc(N/C(=N/c2nc(C)cc(C)n2)NC(=O)c2ccccc2)cc1	i	25	i	i	i	0
CCc1cc2c(=O)oc(-c3ccccc3F)nc2s1	i	30	i	i	i	69*
Cc1cc(C)nc(NS(=O)(=O)c2ccc(NC(=O)c3cc4c(=O)n5cccc(C)c5nc4n3C)cc2)n1	i	34	i	i	i	6
C=C(C)C(=O)OC1(C(F)(F)F)Oc2cc(C)ccc2NC1=O (stereo not drawn)	i	-2	i	i	i	29*
O=C(CO/N=C/c1ccc(Cl)cc1Cl)NNC(=O)c1ccc(Cl)cc1Cl	i	18	i	i	i	2
CC(C)c1ccc(C(C)NCCS(=O)(=O)c2ccc(Cl)cc2)cc1 (stereo not drawn)	i	73*	i	i	i	12
NC(=S)N=Nc1ccc(NN=C(N)N)cc1	i	-42	i	i	i	1
COc1ccc(CCC(=O)OCC(=O)c2c(N)n(CC(C)C)c(=O)n(C)c2=O)cc1	i	8	i	-5.4*	i	0
O=C(Cc1cccs1)NNC(=O)C12CC3CC(CC(C3)C1)C2	i	61*	i	i	i	-1
CCOc1ccc2nc(N3CCC(C(=O)NC4CCCCC4)CC3)sc2c1	i	65*	i	i	i	-3
Cc1ccc(OCC(=O)NNC(=O)C(C)Sc2ncnc3sc(C)c(C)c23)cc1 (stereo not drawn)	100*	53	i	i	i	7
C=CCCCCCCCCc1nc(=S)[nH][nH]1	i	60*	i	i	i	?
CCOC(=O)c1cnc(SCCc2ccccc2)nc1N	i	35	i	i	i	1
Cc1ccc(S(=O)(=O)N2CCCCC2)cc1NC(=O)Cn1c(=O)cnc2ccccc21	i	60*	i	i	i	1
